# Source: ChEMBL document CHEMBL3988442, “University of Dundee, Small-Polar-MMV Screening Library” (2021)
# The whole screen tested about 67,000 compounds, of which about 300 (0.45%) showed an effect of 50% or more. The sample holds strong results, similar compounds and a random draw of the others, so the mix is not that of the screen.
# Target: Polyketide synthase Pks13 (Mycobacterium tuberculosis (strain ATCC 25618 / H37Rv)) (UniProt I6X8D2)
# Test: Mycobacterium tuberculosis Polyketide synthase 13 Thioesterase (PKS13)
# Assay type: functional
# Parameters: scale not given: in the data most compounds retested in dose-response had high values
# Details: 30 µM
# Polyketide synthase Pks13 (Mycobacterium tuberculosis (strain ATCC 25618 / H37Rv)), sequence (I6X8D2 whole entry): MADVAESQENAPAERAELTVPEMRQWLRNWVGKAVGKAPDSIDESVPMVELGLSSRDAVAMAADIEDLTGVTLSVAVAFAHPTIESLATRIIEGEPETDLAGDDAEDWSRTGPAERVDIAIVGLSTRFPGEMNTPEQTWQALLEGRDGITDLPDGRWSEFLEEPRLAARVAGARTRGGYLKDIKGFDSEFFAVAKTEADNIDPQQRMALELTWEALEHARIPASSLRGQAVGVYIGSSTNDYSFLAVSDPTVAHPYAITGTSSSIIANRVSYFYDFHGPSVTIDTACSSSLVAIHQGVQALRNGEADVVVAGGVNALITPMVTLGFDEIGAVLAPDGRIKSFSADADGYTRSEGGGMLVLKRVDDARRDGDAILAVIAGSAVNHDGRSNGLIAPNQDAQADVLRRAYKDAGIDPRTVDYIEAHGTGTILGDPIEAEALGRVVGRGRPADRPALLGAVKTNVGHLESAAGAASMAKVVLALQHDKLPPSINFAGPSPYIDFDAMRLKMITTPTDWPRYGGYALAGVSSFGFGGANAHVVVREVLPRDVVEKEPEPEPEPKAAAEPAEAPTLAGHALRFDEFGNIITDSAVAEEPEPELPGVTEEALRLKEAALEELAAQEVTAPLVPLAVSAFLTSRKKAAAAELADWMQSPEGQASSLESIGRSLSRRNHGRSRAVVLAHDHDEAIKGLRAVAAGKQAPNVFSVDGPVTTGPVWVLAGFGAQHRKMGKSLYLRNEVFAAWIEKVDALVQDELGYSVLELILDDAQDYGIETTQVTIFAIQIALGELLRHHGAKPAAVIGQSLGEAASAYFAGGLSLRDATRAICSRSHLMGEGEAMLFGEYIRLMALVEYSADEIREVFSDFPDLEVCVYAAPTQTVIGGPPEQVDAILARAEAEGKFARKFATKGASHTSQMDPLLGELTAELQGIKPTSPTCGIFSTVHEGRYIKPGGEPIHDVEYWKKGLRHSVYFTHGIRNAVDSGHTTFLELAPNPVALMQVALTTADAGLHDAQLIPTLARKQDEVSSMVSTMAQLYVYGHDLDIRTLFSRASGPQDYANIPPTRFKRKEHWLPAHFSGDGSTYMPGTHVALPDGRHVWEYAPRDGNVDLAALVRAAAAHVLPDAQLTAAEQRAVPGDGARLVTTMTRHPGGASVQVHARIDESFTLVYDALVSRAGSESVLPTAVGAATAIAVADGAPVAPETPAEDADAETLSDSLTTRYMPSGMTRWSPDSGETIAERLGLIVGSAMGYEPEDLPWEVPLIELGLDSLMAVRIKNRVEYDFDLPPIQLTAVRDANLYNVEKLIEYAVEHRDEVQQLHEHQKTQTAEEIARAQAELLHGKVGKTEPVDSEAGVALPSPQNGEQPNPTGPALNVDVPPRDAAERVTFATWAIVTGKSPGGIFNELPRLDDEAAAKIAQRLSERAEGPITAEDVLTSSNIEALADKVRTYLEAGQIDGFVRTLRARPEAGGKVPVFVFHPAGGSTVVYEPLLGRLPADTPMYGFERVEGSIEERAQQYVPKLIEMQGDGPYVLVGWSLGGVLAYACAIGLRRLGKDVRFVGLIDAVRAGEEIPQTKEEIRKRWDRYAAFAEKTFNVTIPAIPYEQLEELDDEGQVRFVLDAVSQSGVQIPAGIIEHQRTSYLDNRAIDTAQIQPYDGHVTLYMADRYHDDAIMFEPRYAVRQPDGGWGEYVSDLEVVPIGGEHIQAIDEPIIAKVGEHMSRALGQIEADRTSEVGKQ
row,Compound,Percent Effect [%]
1,COc1ncccc1NC(=O)NC(C)c1nncn1C (stereo not given),-5.35
2,O=C(CCc1n[nH]c2c1CCCC2)N1C[C@@H]2CC[C@H](C1)N(CC1CC1)C2,-15.4
3,CC(C)(C)c1nc(CNc2ccccc2SCCC(N)=O)cs1,6.99
4,Cc1ccccc1CN1CCN(c2ncnc3c2NC(=O)CN3)CC1,-5.54
5,CCOc1ccc(NS(=O)(=O)c2cc(C)c(C(=O)O)s2)cc1F,-32.1
6,CCS(=O)(=O)N1CCc2cc(C(=O)NC)c(NCC(C)C)nc2CC1,-68.6
7,CCS(=O)(=O)N1C[C@H]2CC[C@](O)(c3ccc(C)cc3)[C@H]2C1,8.05
8,Cc1ccc(C(=O)N2CC[C@H]3[C@@H]2CCC(=O)N3c2cccnc2)o1,-561
9,Cc1csc2ncc(-c3ccnc(N4CCCN(C)CC4)n3)c(=O)n12,37.9
10,CCN1C[C@H]2CCN(C(=O)C3CCCO3)CC[C@H]2S1(=O)=O (stereo not given in full),-20.2
11,CC(=O)N1[C@H](Cn2cncn2)C[C@@H]2CN(C(=O)NC3CC3)CC[C@@H]21,12.2
12,O=C1CC(NCc2cnc(N3CCCC3)nc2)CN1c1ccccc1 (stereo not given),65.7
13,CCC(CNc1ncnc2oc(C)nc12)Cc1ccccc1 (stereo not given),-13.8
14,CCCNC(=O)c1nc2c(o1)CN(C(=O)CN(C)C)C2,-38.7
15,Cc1n[nH]c(C)c1CCC(=O)NCC1(O)CCN(c2ccccn2)C1 (stereo not given),61.1
16,COc1ccccc1N1CCC(CNCc2cccc(C#N)c2)C1 (stereo not given),14.1
17,Cc1nc(C(=O)N(C)CC(F)(F)C(F)(F)F)c2ccccn12,132
18,O=C1CNc2ncnc(N3CCN(Cc4ccccc4F)CC3)c2N1,84.6
19,CC(C)(C)c1nc(CN2CCc3onc(-c4cccc(F)c4)c3C2)no1,-16.5
20,CC1CCN(S(=O)(=O)c2cccn(CC(=O)NC3CCCC3)c2=O)CC1,3.17
21,O=S1(=O)C[C@@H]2[C@H](C1)N(Cc1ncc[nH]1)CCN2C/C=C/c1ccccc1,5.07
22,CCCN1CCN(C(=O)c2ccnc(N)c2)[C@H]2CS(=O)(=O)C[C@H]21,-5.18
23,Cc1cnn(CC2CN(Cc3nnc(C4CC4)o3)CCO2)c1 (stereo not given),-7.17

row,Compound,Percent Effect [%]
1,Cc1ccc(-c2nnc([C@H]3CCN(C4CCC4)C3)o2)cc1,11.8
2,COc1ccc2[nH]c(C[C@@H]3C[C@@H](C(C)C)[C@H](CN(C)C)C=C3C)nc2c1,1.51
3,CCc1nnc(CNc2ccc(CC(=O)N3CCSCC3)cc2)o1,5.6
4,O=C1CC(c2ccc(F)c(F)c2)c2snc(C(=O)O)c2N1 (stereo not given),68.8
5,COc1ccc(-c2cc(C[C@@H]3C[C@H](N(C)C)C3(C)C)no2)cc1,53.8
6,O=C1CC(c2ccco2)c2sc(C(=O)O)c(-c3ccccc3)c2N1 (stereo not given),65.6
7,Cn1cncc1C(=O)N1C[C@@H]2CCN(c3cnccn3)C[C@@H]2C1,-6.26
8,CN(C)C(=O)N1CCN(CCCc2ccccc2)[C@H]2CS(=O)(=O)C[C@H]21,-15
9,Cc1ccccc1S(=O)(=O)N[C@@H]1CC[C@@H](N2CCNC(=O)C2)[C@@H]1O,53
10,Cc1cc(C(=O)N2C[C@H]3CC[C@@H]2CN(C(=O)c2ccncc2)C3)cs1,-6.64
11,O=c1[nH]c(NCCO)nc2c1C1(CCCCC1)Cc1ccccc1-2,-23
12,O=C(Nc1ccccn1)C1CC(=O)N(Cc2ccccn2)C1 (stereo not given),-26.6
13,Cc1cccc(-c2ccc(C(=O)NCC(C)(C)C(N)=O)c(=O)[nH]2)c1,57.5
14,Cn1nccc1NC(=O)c1cccc(CN2C[C@H]3CC[C@@H](C2)N3)c1,-14.8
15,NC(=O)CCC(=O)N1CCc2[nH]nc(-c3ccc4c(c3)OCO4)c2C1,-10.3
16,CC(=O)N1C[C@H]2CN(CC3CC3)C(=O)[C@H]2C1,-18.6
17,Cc1noc(C)c1CCC(=O)NCC1(O)CCN(c2ccccn2)C1 (stereo not given),1.81
18,CN(C)C(=O)CN1C[C@@H]2CC[C@H](C1)N(Cc1ccccc1C#N)C2,6.99
19,O=C1C[C@H]2CC[C@@H](CN1)N2C1CCSCC1,-1.94
20,CC(C)(C)c1ncc(CNc2ccccc2SCCC(N)=O)s1,4.25
21,Cc1noc([C@@H]2CCO[C@@H]3CCN(Cc4cccs4)C[C@@H]32)n1,2.92
22,CCCc1ccc(CN2C[C@H]3C(=O)N(CC4CC4)C[C@@]3(C(=O)O)C2)o1,-6.91
23,CNS(=O)(=O)c1csc(C(=O)N(C)Cc2ccccc2C)c1,51.6

row,Compound,Percent Effect [%]
1,OCC1(CCOc2ccccc2)CCN(c2ccc(Cl)cn2)CC1,43.4
2,Cc1ccc(N2C[C@@H]3OCCN(CC4CC4)[C@@H]3C2)nn1,0.27
3,CC[C@H](C)[C@H](N)C(=O)Nc1nc(-c2cnc(N(C)CCO)nc2)cs1,27.2
4,CCOc1ccc2nc(CN3CCC(CN)C3)ccc2c1 (stereo not given),-11.4
5,CCS(=O)(=O)CCN1CCC(N(C)Cc2noc(C(C)C)n2)C1 (stereo not given),-4.58
6,COc1cc2nc(NCc3ccc(C)nc3)nc(N)c2cc1OC,-17.5
7,Cc1nc[nH]c1CN1CCN(C(=O)c2cccs2)[C@H]2CS(=O)(=O)C[C@H]21,-7.55
8,CC1CN(C(=O)c2cc(=O)[nH]c3ccc(F)cc23)CCO1 (stereo not given),6.5
9,O=C(c1cnccn1)N1CCN2C[C@H](OCc3ccccn3)C[C@H]2C1,-10.5
10,CC(O)CN1CCC(CNCc2c[nH]nc2C(C)(C)C)CC1 (stereo not given),110
11,CN(Cc1ccc(N2CCCCC2)cc1)Cc1noc(C(C)(C)C)n1,85.2
12,CCNc1ncc(C(=O)N2CCc3c(nc(C)nc3N(C)C)C2)cn1,50.1
13,Cc1ccc(-c2cc(C(=O)NCCCc3csc(N)n3)[nH]n2)o1,-10.8
14,Cc1cc(C)n(-c2nc(C(=O)NCCN3CCC(C)CC3)cs2)n1,51.2
15,Cn1nccc1CCC(=O)N1CCCC(c2cnccn2)C1 (stereo not given),54.2
16,COc1ccc(NC(C)C(=O)N2CCCC2)cn1 (stereo not given),67.9
17,COCCN1C(=O)[C@H]2CC[C@@H]1CN(c1ncccn1)C2,1.06
18,C1CC(N2C[C@@H]3COC[C@]3(COCC3CCOCC3)C2)C1,-9.77
19,COc1ccc2nc(C3CC3)cc(C(=O)NCc3ncnn3C)c2c1,-6.17
20,Cc1nc(C)n(C2CCCN(C(=O)c3nc(C)n4ccccc34)C2)n1 (stereo not given),93.6
21,COc1cc(/C=C/c2ncc(C(=O)O)s2)cc(Cl)c1OC,16.6
22,COCCN1C(=O)CC[C@@H]2[C@@H]1CCN2Cc1c(C)noc1C,2.01
23,Cc1ccoc1C(=O)N1C[C@@H]2COC[C@]2(CNS(C)(=O)=O)C1,-15.4

row,Compound,Percent Effect [%]
1,Cn1nc(C2CCCN(Cc3cccs3)C2)c2nccnc21 (stereo not given),13
2,N#Cc1cccc(N2CCC3(CCC(=O)N(CCCO)C3)CC2)n1,-0.0305
3,Cc1ccc(C(=O)N2CCC3(CC2)c2ccccc2[C@@H](N)[C@@H]3O)c(=O)[nH]1,70
4,CN(Cc1ccccc1)C(=O)c1nc(S(C)(=O)=O)n2ccccc12,-33.7
5,Cc1cc(NCCO)nc(-c2ccccc2O)n1,19.7
6,c1ccc(CCCN2CC[C@H](c3nnc(-c4ccccc4)o3)C2)cc1,96.4
7,CCC(=O)NCC(CC)Oc1cccc(F)c1 (stereo not given),-2.34
8,Cc1ncsc1CN1C[C@H](C(=O)NCC2CC2)[C@@H]2CCO[C@@H]2C1,-19.8
9,CN(CC(N)=O)C(=O)c1cnc(-c2ccc(Cl)s2)s1,-171
10,O=C([C@@H]1COC[C@H]2CN(c3ccncn3)C[C@H]21)N1CCCCO1,-30
11,Cc1cccc(CN2C[C@@H]3CCCO[C@@H]3[C@H](Nc3ccccn3)C2)n1,-13.2
12,Cc1noc(C)c1CN1CC[C@H]2C[C@H](c3ccncn3)O[C@@H]2C1,-14.6
13,O=C(c1ccc(F)cc1)N1C[C@H]2CCC[C@@]2(COCc2ccccn2)C1,-35.6
14,CCN1C(=O)C[C@@H]2[C@@H]1CCN2S(=O)(=O)c1ccc(OC)cc1,-42.1
15,CCOC(=O)N1CCN(C(=O)C2CC(=O)N(c3ccccc3Br)C2)CC1 (stereo not given),50.9
16,CC(=O)N1CCC(c2cc(C(F)(F)F)n3ccnc3n2)CC1,41.8
17,COc1cccc(-c2cc(NCC(=O)O)nc3[nH]ccc23)n1,58.3
18,CS(=O)(=O)CCSc1n[nH]c(-c2ccc3c(c2)CCC3)n1,1.98
19,O=C1CC(NCc2cnc(C3CCCCC3)nc2)CN1c1ccccc1 (stereo not given),-18
20,Cc1nc(CN2C[C@H]3C[C@H](C(=O)NCC4CC4)N(C)[C@H]3C2)cs1,16.8
21,CCc1nc(C)c(C(=O)N2C[C@H]3CC[C@@H]2CN(S(=O)(=O)N(C)C)C3)s1,-18.5
22,CCN1CC[C@@]2(C(=O)N3CCOCC3)CCN(C(=O)NC)CC[C@@H]12,-31.8
23,CN(C)C(=O)CO[C@@H]1CC[C@H]2[C@H]1OCCN2c1ncc(F)cn1,-1.97

row,Compound,Percent Effect [%]
1,CCc1noc(Cn2c(=O)c3c(C(F)(F)F)cc(C)nc3n2C)n1,64.5
2,COCc1noc(-c2ccc(N(C)Cc3ncccc3C)nc2)n1,5.81
3,CC(C)C(=O)N1C[C@H]2CCCN[C@H]2C1,-32.8
4,N#Cc1cnn(-c2ccc(C(=O)N(C3CCCCC3)C3CC3)cc2)c1N,-18
5,CC1(C)O[C@@](C)([C@H]2CC3(CCN(c4cnccn4)CC3)CO2)CC[C@@H]1O,-3.99
6,Cc1noc(C)c1CN1CC[C@H]2[C@H]1CCN2CC1CCOCC1,10.3
7,Cn1ncc2c1C(COCC1CC1)CN(Cc1cccnc1)C2 (stereo not given),-43.6
8,CSc1ccc2cc(CN(C)CCO)c(=O)[nH]c2c1,67
9,Cc1cc(C)n(-c2cncc(NCCNC(=O)C3CCCC3)n2)n1,40.3
10,CN(C)[C@@H]1CN(C(=O)Cc2cccc(F)c2)[C@@H]2CCCO[C@H]12,-3.8
11,NC(=O)N1CCCN(CCc2nc(-c3cccc(Cl)c3)no2)CC1,55.5
12,Fc1cccc(CN2C[C@@H]3COC[C@]3(COCc3ccncc3)C2)c1,0.554
13,O=C1CNc2ncnc(N3CCN(Cc4ccccc4)CC3)c2N1,-2.51
14,CNC(=O)CN([C@H]1C[C@H]2CCOC[C@H]2C1)S(=O)(=O)c1ccccc1,-2.79
15,CC(=O)N1C[C@@H](F)[C@@H](OCc2nc3ccc(C#N)cc3[nH]2)C1,-28.7
16,CN1CCS(=O)(=O)[C@@H]2CCN(C(=O)c3ccccc3)CC[C@@H]21,-9.08
17,CC(=O)N1C[C@@H](c2ccsc2)[C@@H]2CN(Cc3ccccc3C)CC[C@@H]21,-7.95
18,O=C(NC1CC1)[C@@H]1CCO[C@@H]2CCN(C3CCOCC3)C[C@H]21,-9.37
19,O=C(Nc1cc(CSCCO)ccn1)c1ccc(Cl)o1,62
20,O=C(c1ccncc1)N1C[C@@H]2CC[C@H](C1)N(S(=O)(=O)c1cccnc1)C2,-25.8
21,CC(C)Nc1nc2c(cc1C(=O)NCC1CC1)CCN(CC1CC1)CC2,69.4
22,O=C(c1cc(-c2ccco2)nc2c(Cl)cccc12)N1CCS(=O)(=O)CC1,-5.09
23,Cc1nnc(N2C[C@@H]3CCCO[C@@H]3[C@H](N(C)C)C2)s1,26.3
